Several values for one entry are separate records, joined by “and”; a condition that tells them apart may be missing. Equal values may be shown once. The campaign covered roughly 5,500 compounds. About 2,000 (36%) were called active. About 18% were inconclusive and are not listed. No stated cut-off is given here; in the data, active means normalized growth mostly below about 0.91 (no sharp cut-off); inconclusive means no clear call, values can overlap the other calls; inactive means mostly above about 0.92. Some of the results follow.
Experiment: chemical genetic growth profiling, strain panel (AID 1159580);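 further: tested at 20 µM; growth read once vehicle control cultures reached saturation at 30 °C; 1 = growth at the plate median or of vehicle wells; lower values mean less growth of the strain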
Conditions: S. cerevisiae deletion strains, growth OD

Measured: normalized growth

CC(C)(C)NC[C@@H](O)COc1nsnc1N1CCOCC1
inactive: locus YAL021C, strain ccr4, active compounds read low 1.02 | locus YAL026C, strain drs2, active compounds read low 1.01 | locus YAL030W, strain snc1, active compounds read low 1.02 | locus YBL061C, strain skt5, active compounds read low 1.01 | locus YBR009C, strain hhf1, active compounds read low 1.01 | locus YBR021W, strain FUR4, active compounds read low 1 | locus YBR023C, strain chs3, active compounds read low 1 | locus YBR171W, strain sec66, active compounds read low 1.03 | locus YBR229C, strain ROT2, active compounds read low 0.977 | locus YBR231C, strain swc5, active compounds read low 1.02 | locus YBR279W, strain paf1, active compounds read low 1.01 | locus YCL011C, strain gbp2, active compounds read low 1.02 | locus YCL016C, strain dcc1, active compounds read low 1.01 | locus YCL029C, strain bik1, active compounds read low 0.978 | locus YCL069W, strain vba3, active compounds read low 1.01 | locus YCR088W, strain abp1, active compounds read low 1.02 | locus YDL005C, strain med2, active compounds read low 1.02 | locus YDL035C, strain GPR1, active compounds read low 1.02 | locus YDL040C, strain nat1, active compounds read low 1.01 | locus YDL074C, strain BRE1, active compounds read low 0.985 | locus YDL101C, strain DUN1, active compounds read low 0.99 | locus YDL185W, strain tfp1, active compounds read low 0.977 | locus YDL192W, strain arf1, active compounds read low 0.994 | locus YDR001C, strain nth1, active compounds read low 1.01 | locus YDR069C, strain doa4, active compounds read low 1.01 | locus YDR101C, strain arx1, active compounds read low 0.95 | locus YDR137W, strain rgp1, active compounds read low 1.02 | locus YDR150W, strain NUM1, active compounds read low 0.99 | locus YDR159W, strain sac3, active compounds read low 1 | locus YDR162C, strain NBP2, active compounds read low 1.02 | locus YDR195W, strain ref2 1.03 | locus YDR297W, strain sur2, active compounds read low 1.02 | locus YDR318W, strain mcm21, active compounds read low 1 | locus YDR334W, strain swr1, active compounds read low 1.02 | locus YDR335W, strain msn5, active compounds read low 1.02 | locus YDR388W, active compounds read low 0.99 | locus YDR392W, strain spt3, active compounds read low 0.973 | locus YDR502C, strain sam2, active compounds read low 0.994 | locus YEL003W, strain gim4, active compounds read low 1.02 | locus YEL037C, strain rad23, active compounds read low 1.01 | locus YEL061C, strain CIN8 (second series), active compounds read low 1.02 | locus YEL061C, strain CIN8, active compounds read low 0.996 | locus YER015W, strain faa2, active compounds read low 1 | locus YER016W, strain bim1, active compounds read low 0.994 | locus YER110C, active compounds read low 0.974 | locus YER111C, strain swi4, active compounds read low 1.02 | locus YER155C, strain BEM2 (second series), active compounds read low 1.01 | locus YER155C, strain BEM2, active compounds read low 0.987 | locus YER167W, strain BCK2, active compounds read low 0.986 | locus YFR010W, strain ubp6, active compounds read low 1.02 | locus YGL078C, strain dbp3, active compounds read low 1 | locus YGL086W, strain mad1, active compounds read low 0.966 | locus YGL167C, strain pmr1, active compounds read low 1.02 | locus YGL173C, strain kem1, active compounds read low 1.02 | locus YGL227W, strain vid30, active compounds read low 1.01 | locus YGL240W, strain doc1, active compounds read low 1.02 | locus YGL248W, strain PDE1, active compounds read low 1 | locus YGL253W, strain hxk2, active compounds read low 1.02 | locus YGR078C, strain PAC10, active compounds read low 1 | locus YGR135W, strain pre9, active compounds read low 1 | locus YGR252W, strain gcn5, active compounds read low 1.08 | locus YHR013C, strain ard1, active compounds read low 1.02 | locus YHR027C, strain rpn1, active compounds read low 1.01 | locus YHR030C, strain SLT2, active compounds read low 0.997 and 0.975 | locus YHR079C, strain IRE1 (second series), active compounds read low 0.983 | locus YHR079C, strain IRE1, active compounds read low 0.973 | locus YHR094C, strain hxt1, active compounds read low 0.974 | locus YHR129C, strain ARP1, active compounds read low 1 | locus YHR142W, strain chs7, active compounds read low 1.03 | locus YHR200W, strain rpn10, active compounds read low 1 | locus YIL066C, strain RNR3, active compounds read low 0.985 | locus YIL073C, strain SPO22, active compounds read low 1.01 | locus YIL125W, strain kgd1, active compounds read low 0.981 | locus YIR030C, strain dcg1, active compounds read low 1 | locus YJL092W, strain hpr5, active compounds read low 1.01 | locus YJL095W, strain BCK1 (second series), active compounds read low 1.02 | locus YJL095W, strain BCK1, active compounds read low 1.01 and 0.975 | locus YJL115W, strain asf1, active compounds read low 1.01 | locus YJL129C, strain trk1, active compounds read low 1.02 | locus YJL134W, strain LCB3, active compounds read low 0.985 | locus YJL154C, strain vps35, active compounds read low 1.02 | locus YJL164C, strain tpk1, active compounds read low 1.01 | locus YJL166W, strain qcr8, active compounds read low 1.01 | locus YJL168C, strain set2, active compounds read low 0.984 | locus YJL187C, strain SWE1 (second series), active compounds read low 0.99 | locus YJL187C, strain SWE1, active compounds read low 1.02 | locus YJR043C, strain POL32, active compounds read low 1.03 | locus YJR066W, strain TOR1, active compounds read low 0.929

From PubChem BioAssay AID1159580 (chemical genetic matrix, 2015)
